Assay results reported in ChEMBL document CHEMBL1157539, “Thousands of chemical starting points for antimalarial lead identification” (Nature, 2010).

How the values were obtained:
Type in all cases: functional
Plasmodium falciparum [1] = test: GSK_TCMDC: Inhibition of Plasmodium falciparum 3D7 in whole red blood cells, using parasite LDH activity as an index of growth. Test compounds present at 2uM
Plasmodium falciparum [2] = test: GSK_TCMDC: Inhibition of Plasmodium falciparum Dd2 in whole red blood cells, using parasite LDH activity as an index of growth. Test compounds present at 2uM
HepG2 = test: GSK_TCMDC: Percent inhibition of human HepG2 cell line. Test compounds present at 10uM.

| Compound | Inhibition (Plasmodium falciparum [1]) | Inhibition (Plasmodium falciparum [2]) | Inhibition (HepG2) |
| --- | --- | --- | --- |
| Cl.Clc1ccc2c(NCCNc3ccnc4cc(Cl)ccc34)ccnc2c1 | 100% | 96% | 6% |
| Cc1cc(-c2nc3cncc(-c4cccc(CN5CCCC5Cc5cccnc5)c4)c3n2C)nn1C.O=C(O)C(F)(F)F (stereo unspecified) | 83% | 73% | 0% |
| N#Cc1ccc(-c2ccc(C(=O)NC3CCN(CCN4CCc5c(cccc5C(F)(F)F)C4)CC3)cc2)cc1 | 98% | 51% | 40% |
| COc1cc2c(c(Cl)c1OC)CCN(C(=O)C(F)(F)F)CC2c1ccccc1 (stereo unspecified) | 100% | 100% | 7% |
| O=C(/C=C/c1ccc(Cl)cc1)NCCCCCN1CCCC(C(=O)Nc2ccc(F)c(Cl)c2)C1 (stereo unspecified) | 94% | 6% | 27% |
| Clc1nc(Cl)c2c(ccn2Cc2ccccc2)n1 | 100% | 61% | 0% |
| O=C(Nc1ccc(S(=O)(=O)N2CCOCC2)cc1)c1cc(-c2cc(Cl)ccc2O)n[nH]1 | 96% | 59% | 40% |
| Cc1cccc2nc(-c3ccc(-c4cccc(CN5CCC(CCN6CCCCC6)CC5)c4)s3)[nH]c12.O=C(O)C(F)(F)F | 100% | 100% | 99% |
| Clc1ccc2c(NN=Cc3cccs3)ccnc2c1 | 100% | 96% | 0% |
| COCC(C)n1c(SC(C)C(=O)Nc2cc([N+](=O)[O-])ccc2Cl)nc2ccccc2c1=O (stereo unspecified) | 95% | 94% | 0% |
| COc1ccccc1NC(=O)Nc1ccc(-c2cccc(-c3nc4ccccc4[nH]3)c2)cc1 | 100% | 25% | 42% |
| COCCN(CCOC)c1ncc(-c2ccsc2)c(-c2nc(C)c(C)s2)n1 | 96% | 63% | 1% |
| O=C(Nc1cccc(-c2csc(-c3nc4ccccc4[nH]3)c2)c1)c1cc(=O)c2ccccc2[nH]1 | 98% | 39% | 41% |
| O=C(Nc1cccc(C(F)(F)F)c1)N1CCOC(CCN2CCC3(CCc4ccccc43)CC2)(c2ccc(Cl)c(Cl)c2)C1 (stereo unspecified) | 99% | 70% | 31% |
| O=C(NC1CCN(CCN2CCC(c3c[nH]c4ccccc34)CC2)CC1)c1ccc(-c2ccc(C(F)(F)F)cc2)cc1 | 99% | 100% | 100% |
| COc1ccc(NC(=O)Nc2ccc(-c3cccc(-c4nc5ccccc5[nH]4)c3)cc2)cc1 | 99% | 41% | 44% |
| Br.CCCc1cccc(OC)c1OCCCON1C(N)=NC(N)=NC1(C)C | 94% | 97% | 65% |
| Cc1cc(NCCc2cccc(F)c2)nc(NC(=N)Nc2cccc(C(F)(F)F)c2)n1 | 100% | 99% | 42% |
| CN1CCC(N2CCC(Oc3cccc(C(=O)NCCCC4CCCC4)c3)CC2)CC1 | 100% | 48% | 41% |
| Cc1ccc(CNC(=O)[C@H](CC(C)C)Nc2cc(C)nc(NCC3CCCCC3)n2)cc1.O=C(O)C(F)(F)F | 96% | 44% | 6% |
| Cc1ccc(NC(=O)c2ccc(CN3CCCN(Cc4cccc(C#N)c4)CC3)cc2)cc1F.O=C(O)C(F)(F)F | 98% | 19% | 49% |
| CCC(=O)N1CCc2cc(Br)cc(S(=O)(=O)N3CC(C)CC(C)C3)c21 (stereo unspecified) | 85% | 84% | 5% |
| COCCNCc1nc(-c2ccc3c(Nc4ccc(Cl)cc4F)ccnc3c2)cs1 | 100% | 100% | 0% |
| Nc1nonc1-c1nc2c(-c3cccc(Cl)c3)nccc2n1CCCNC(=O)Cc1ccc(Cl)cc1 | 94% | 92% | 0% |
| O=C(COc1ccc(Cl)c(Cl)c1)NCCCCCN1CCCN(C(=O)Nc2cc(Cl)cc(Cl)c2)CC1.O=C(O)C(F)(F)F | 89% | 1% | 44% |
| Cl.Cn1c(=N)n(CC(=O)N2CCc3ccc(Cl)cc3C2Cc2ccc(Cl)c(Cl)c2)c2ccccc21 (stereo unspecified) | 100% | 52% | 99% |
| Cc1cccc2nc(-c3ccc(-c4cccc(CNCCN(C)C)c4)cc3)[nH]c12.O=C(O)C(F)(F)F | 100% | 98% | 6% |
